# Experimental data from article PMC8384837, “Expanding the binding specificity for RNA recognition by a PUF domain”.
# Positions count from the first letter of the chain named.
# Legend:
# Assay in all cases: yeast three-hybrid, YBZ-1, SC-Leu-His + 0.5 mM 3-AT, 4 days
# Settings in all cases: tags: N-Gal4 AD-HA kept; label: inside an RPR1-promoter hybrid RNA with tandem MS2 sites; ssRNA
# [1] = molecular target: T1, PUM1 PUF domain R6-CFR (Homo sapiens, UniProt Q14671 828-1176, N1043C;Y1044F;Q1047R)
# T1 sequence: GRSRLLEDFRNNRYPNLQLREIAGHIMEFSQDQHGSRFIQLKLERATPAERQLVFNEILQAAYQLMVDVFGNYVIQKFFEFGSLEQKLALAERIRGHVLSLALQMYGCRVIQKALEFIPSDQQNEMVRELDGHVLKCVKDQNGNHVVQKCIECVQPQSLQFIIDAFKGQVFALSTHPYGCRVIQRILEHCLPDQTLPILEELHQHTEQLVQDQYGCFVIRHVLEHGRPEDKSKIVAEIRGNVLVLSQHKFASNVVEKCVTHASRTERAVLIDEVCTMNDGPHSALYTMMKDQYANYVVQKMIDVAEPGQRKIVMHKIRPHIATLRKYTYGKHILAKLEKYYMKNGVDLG
# Outline: (§1)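 Sequencing with Illumina followed PCR amplification of the repeat regions from transformants grown four days on SC-Leu (input) or SC-Leu-His + 0.5 mM 3-AT (selection). The transformants were strain YBZ-1 with a LexA–MS2 coat fusion and a HIS3 reporter, carrying Pumilio-1 PUF domain libraries and matching RNA elements. The interaction score is the log change in variant frequency from input to selection, computed in log2 with a pseudocount of 1 for absent variants.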
# [2] = molecular target: PUM1 PUF domain R5-SRV (Homo sapiens, UniProt Q14671 828-1176, C1007S;Q1011V)
# Outline: as §1
# [3] = molecular target: PUM1 PUF domain R5-SRK (Homo sapiens, UniProt Q14671 828-1176, C1007S;Q1011K)
# Outline: as §1
# [4] = molecular target: PUM1 PUF domain R5-KPV (Homo sapiens, UniProt Q14671 828-1176, C1007K;R1008P;Q1011V)
# Outline: as §1
# [5] = molecular target: PUM1 PUF domain R5-RKG (Homo sapiens, UniProt Q14671 828-1176, C1007R;R1008K;Q1011G)
# Outline: as §1
# [6] = molecular target: PUM1 PUF domain R5-PLD (Homo sapiens, UniProt Q14671 828-1176, C1007P;R1008L;Q1011D)
# Outline: as §1
# [7] = molecular target: PUM1 PUF domain R8-GFR (Homo sapiens, UniProt Q14671 828-1176, N1122G;Y1123F;Q1126R)
# Outline: as §1
# [8] = molecular target: PUM1 PUF domain R3-LYE (Homo sapiens, UniProt Q14671 828-1176, C935L;R936Y;Q939E)
# Outline: as §1
# [9] = molecular target: T2, PUM1 PUF domain R6-LFG (Homo sapiens, UniProt Q14671 828-1176, N1043L;Y1044F;Q1047G)
# T2 sequence: T1 sequence with C216L, R220G
# Outline: as §1
# [10] = molecular target: PUM1 PUF domain R3-WFS (Homo sapiens, UniProt Q14671 828-1176, C935W;R936F;Q939S)
# Outline: as §1
sequence,measurement,setting,value
GGCUAGAACUAGUGGAUCCCCCGGCGCCCGGCGGCUCGAGCCCGGGUAAGUGCAAAUAGUCUGCAUGCCGCCGGGCGCCAUGCCUGCAGGUCGACUCUAGAAAACAUG,binding signal,[1],6.28 log2 enrichment (interaction score)
GGCUAGAACUAGUGGAUCCCCCGGCGCCCGGCGGCUCGAGCCCGGGUAAGUGUGAAUAGUCUGCAUGCCGCCGGGCGCCAUGCCUGCAGGUCGACUCUAGAAAACAUG,binding signal,[2],2.79 log2 enrichment (interaction score)
same,binding signal,[3],3.42 log2 enrichment (interaction score)
GGCUAGAACUAGUGGAUCCCCCGGCGCCCGGCGGCUCGAGCCCGGGUAAGUGUCAAUAGUCUGCAUGCCGCCGGGCGCCAUGCCUGCAGGUCGACUCUAGAAAACAUG,binding signal,[4],3.85 log2 enrichment (interaction score)
same,binding signal,[5],2 log2 enrichment (interaction score)
same,binding signal,[3],2.72 log2 enrichment (interaction score)
GGCUAGAACUAGUGGAUCCCCCGGCGCCCGGCGGCUCGAGCCCGGGUAAGUGUUAAUAGUCUGCAUGCCGCCGGGCGCCAUGCCUGCAGGUCGACUCUAGAAAACAUG,binding signal,[4],1.4 log2 enrichment (interaction score)
same,binding signal,[5],2.88 log2 enrichment (interaction score)
same,binding signal,[3],5.28 log2 enrichment (interaction score)
GGCUAGAACUAGUGGAUCCCCCGGCGCCCGGCGGCUCGAGCCCGGGUAAGUGUAAAUAGUCUGCAUGCCGCCGGGCGCCAUGCCUGCAGGUCGACUCUAGAAAACAUG,binding signal,[1],4.59 log2 enrichment (interaction score)
same,binding signal,[6],2.61 log2 enrichment (interaction score)
same,binding signal,[7],4.66 log2 enrichment (interaction score)
same,binding signal,[8],3.76 log2 enrichment (interaction score)
same,binding signal,[5],0.47 log2 enrichment (interaction score)
same,binding signal,[2],0.54 log2 enrichment (interaction score)
same,binding signal,[3],3.38 log2 enrichment (interaction score)
GGCUAGAACUAGUGGAUCCCCCGGCGCCCGGCGGCUCGAGCCCGGGUAAGCGUAAAUAGUCUGCAUGCCGCCGGGCGCCAUGCCUGCAGGUCGACUCUAGAAAACAUG,binding signal,[7],4.51 log2 enrichment (interaction score)
GGCUAGAACUAGUGGAUCCCCCGGCGCCCGGCGGCUCGAGCCCGGGUAAGUGAAAAUAGUCUGCAUGCCGCCGGGCGCCAUGCCUGCAGGUCGACUCUAGAAAACAUG,binding signal,[1],4.42 log2 enrichment (interaction score)
same,binding signal,[9],5.7 log2 enrichment (interaction score)
GGCUAGAACUAGUGGAUCCCCCGGCGCCCGGCGGCUCGAGCCCGGGUAAGUGUAAUUAGUCUGCAUGCCGCCGGGCGCCAUGCCUGCAGGUCGACUCUAGAAAACAUG,binding signal,[10],2.63 log2 enrichment (interaction score)
